Measurements reported in PubChem BioAssay (NCI).
About 83,000 compounds went through this panel and 20% of them were active in at least one assay; those are over-represented in the sample as a whole.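 Percent growth is the endpoint: 0 to 100 indicates growth inhibition (40 means 60% inhibition), 0 means no net growth, and negative values indicate cell death.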 Unmarked numbers belong to inactive results. Active and inactive are the calls of the source. How the source made its calls: active means growth percent below 10; inactive means the rest.

What was measured:
Assay in all cases: NCI-60 one-dose screen, 48 h (100 = growth as untreated, 0 = no growth, -100 = all killed)
Details in all cases: 10 µM unless noted
[1] = test system: T-47D breast
[2] = test system: BT-549 breast
[3] = test system: MDA-MB-435 melanoma
[4] = test system: SW-620 colon
[5] = test system: MCF7 breast
[6] = test system: HCT-116 colon
[7] = test system: HCC-2998 colon
[8] = test system: KM12 colon

Compound | growth [1] | growth [2] | growth [3] | growth [4] | growth [5] | growth [6] | growth [7] | growth [8]
CCN(CC)CCNC(=O)c1ccc(-c2nc3ccc4[nH]ncc4c3c3c2CCCC3)cc1 | 44.6% | 59.5% | 42.9% | 28.4% | 62.4% | 24.1% | 84.3% | 46.2%
O=C1Nc2ccccc2/C1=C/c1cn(C[C@@H](O)Cn2c3ccccc3c(=O)c3ccccc32)c2ccccc12 | 62.7% | 73.3% | 85.1% | 78.7% | 45.9% | 57.7% | 76.1% | 68.2%
CCN1C(=S)N(CC)C2C1NC(=S)N2/N=C/C=C/c1ccccc1OC (stereo not drawn) | 59.4% | 13.5% | -42.8% (active) | 23.8% | 17.9% | 13.6% | 11.6% | 15%
CCC(CC)(N(CC(=O)O)CC(=O)O)C(CC)(CC)N(CC(=O)O)CC(=O)O | 96.3% | 117% | 126% | 112% | 100% | 110% | 98.1% | 120%
COc1ccc(/C(C)=C(\c2ccc(Cl)cc2)c2ccc(OCCN3CCCC3)cc2)cc1 | 45.9% | 57.9% | 39.2% | 25.1% | 13% | 23.6% | 87% | 24.5%
C=C1C(=O)O[C@H]2[C@H]1CC/C(COC(=O)NCc1ccc(Cn3c(=O)sn(-c4ccc(OC)cc4)c3=O)cc1)=C\CC[C@@]1(C)O[C@@H]21 | 18.5% | 73.1% | 67.1% | -59.8% (active) | 20.3% | 5.31% (active) | 97.5% | 95.3%
CCCCCCCCNc1cc2c3c(c1)CCCN3CCC2 | 13.4% | 20% | 9.1% (active) | 9.22% (active) | 24.3% | 5.39% (active) | 11.8% | 5.45% (active)
Cc1ccc(C)c2c1C(O)(C#Cc1ccccc1)c1ccccc1C2(O)C#Cc1ccccc1 (stereo not drawn) | 38.5% | 68% | 47.9% | 53.5% | 28.9% | 43.3% | 87.4% | 50.1%
CN(C)c1ccc(-c2cc(-c3ccc(Nc4nc(Nc5ccc(Cl)cc5)nc(Nc5ccc(Cl)cc5)n4)cc3)nc(N)c2C#N)cc1 | 41.3% | 95.6% | 84% | 92.8% | 41.9% | 60.5% | 107% | 74.1%
CCCCCSB(SCCCCC)c1ccccc1 | 94.3% | 105% | 103% | 100% | 104% | 106% | 88.7% | 107%
Cc1ccc(Nc2nc(-c3ccc(F)cc3)c(C#N)c(=O)n2C)cc1 | 35.5% | 52.8% | 74.7% | 68.9% | 56.1% | 53.4% | 86.2% | 87.7%
COc1cc(C(=O)c2c(N)ncn2-c2ccccc2)cc(OC)c1OC | 101% | 98.8% | 43.8% | 88.1% | 87.1% | 90.3% | 99.6% | 72.4%
Cn1c(O)c(C(/C=C/c2ccccc2)=Nc2ccccc2N)c(=O)n(C)c1=O | 85.5% | 121% | 95.5% | 106% | 99% | 56.7% | 90% | 107%
Cc1ccc(O)c(NC(=O)c2ccc(CNc3ccnc(C(F)(F)F)c3)cc2)c1 | 82.3% | 52.3% | 39.6% | 87% | 37.6% | 66.4% | 27.7% | 72.3%
COC(=O)c1c2c(n3ccc(C)cc13)C(=O)c1ccccc1C2=O | 82% | 69.7% | 93.4% | 54.3% | 55.9% | 41.6% | 94.6% | 59.4%
Cc1cc2nc(-c3c(-c4ccc(F)cc4)nc4sccn34)[nH]c2cc1C | 85.7% | 109% | 103% | 108% | 91.6% | 103% | 106% | 96.7%

Compound | growth [1] | growth [2] | growth [3] | growth [4] | growth [5] | growth [6] | growth [7] | growth [8]
Cc1ccc(/C=C2\CN(C(=O)C(Cl)Cl)C/C(=C\c3ccc(C)cc3)C2=O)cc1 | -29% (active) | -15.3% (active) | -75.1% (active) | -66.6% (active) | -32.1% (active) | -84.6% (active) | -89.6% (active) | -65.8% (active)
O=C1/C(=C/c2ccc(C(F)(F)F)cc2)COc2ccc(O)c(O)c21 | -36.8% (active) | 10.9% | -5.38% (active) | -46% (active) | 4.91% (active) | -35.5% (active) | -39.2% (active) | -31.3% (active)
CC1=NN(c2ccc(Cl)cc2)CC1(C)N=O (stereo not drawn) | 60.8% | 86.1% | 48.5% | 43.7% | 29.7% | 30.9% | 102% | 99.5%
COc1ccc(Cc2nnc(Nc3nc4ccccc4s3)s2)cc1 | 113% | 99.6% | 96.8% | 97.8% | 105% | 104% | 103% | 102%
COc1ccc(-c2oc(=O)ccc2-c2cc(OC)c(OC)c(OC)c2)cc1O | 44.7% | 24.7% | -64.9% (active) | 14.8% | 10.6% | -30.2% (active) | 211% | 22.6%
CN1CCN(CCCOC(=O)c2c3c(n4ccccc24)C(=O)c2ncccc2C3=O)CC1 | 47.6% | 24.9% | -40.4% (active) | -57.2% (active) | -45.9% (active) | -29.5% (active) | 29.9% | 17.5%
O=C1NC(=C(Cl)Cl)/C(=N/S(=O)(=O)N2CCCCC2)N1 | 41.6% | 63.6% | 47.6% | -62.3% (active) | 10.1% | 6.37% (active) | 4.74% (active) | 5.62% (active)
CC1(C)OC(=O)C(=Cc2cccc(Br)c2)C(=O)O1 | 92.7% | 108% | 108% | 102% | 102% | 102% | 113% | 111%
CC[C@@H](c1ccc2cc(OC)ccc2c1)C(C)(C)C(=O)F | 118% | 19.9% | 102% | 94.6% | 108% | 85.6% | 55.1% | 107%
CC[C@H](C)[C@H](NC(=O)[C@H](CCCNC(=N)N)NC(=O)[C@H](Cc1c[nH]c2ccccc12)NC(=O)[C@@H](NC(=O)[C@H](CCCCN)NC(=O)[C@H](CCCCN)NC(=O)[C@@H](NC(=O)[C@@H](NC(=O)[C@@H](NC(=O)[C@H](CCCCN)NC(=O)[C@H](Cc1ccccc1)NC(=O)[C@H](CCCCN)NC(=O)[C@H](CCCCN)NC(=O)[C@H](Cc1ccccc1)NC(=O)[C@@H](NC(=O)[C@@H](N)CCCCN)[C@@H](C)CC)[C@@H](C)O)[C@@H](C)CC)[C@@H](C)CC)C(C)C)C(=O)N[C@@H](Cc1ccccc1)C(=O)NCC(=O)N[C@@H](CCCNC(=N)N)C(=O)N[C@@H](Cc1ccccc1)C(N)=O | -30.1% (active) | 32.5% | -17% (active) | -14.9% (active) | -17% (active) | -3.28% (active) | 10.6% | -25.6% (active)
CCCCCCC(=O)Nc1ncc(Cc2ccc(C)cc2)s1 | 35.4% | 59.1% | -25.9% (active) | 22.4% | 24.7% | 33.3% | 70.3% | 30.7%
COc1ccc2c(c1)c(-c1cc(-c3cn(C)c4ccc(OC)cc34)on1)cn2C | 80.9% | 127% | 116% | 91.8% | 89% | 89.1% | 101% | 106%
CN(C)c1ccc(/C=C/C(=O)c2ccc(Nc3nc(Nc4ccc(F)cc4)nc(Nc4ccc(Cl)cc4)n3)cc2)cc1 | 50.4% | 75.7% | 56.2% | 92.3% | 56.7% | 58.7% | 111% | 73.8%
O=C(Nc1cccnc1Nc1ccc(Cl)cc1)c1cn(Cc2ccc(F)cc2)nn1 | 90.5% | 88% | 97.2% | 114% | 92.8% | 84.6% | 100% | 102%
COc1ccc2c(c1)c(-c1nonc1-c1c[nH]c3ccc(Br)cc13)cn2C | 25.7% | 63.6% | 6.34% (active) | 33.7% | 24.9% | 31.6% | 38.7% | 14.5%
